From PubChem
Most compounds without a hit are left out; they make up all but 1.6% or so of the library.
KCNQ2 block: blocks the rat KCNQ2 potassium channel; 1.1% of 310,000 active; O88943; B-score at 10 µM; CHO-K1 KCNQ2, FluxOR thallium flux, 20 min; active compounds read low;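 active = fluorescence ratio B-score at most minus 3 library SDs, with starting brightness B-score within 2 library SDs, cut at about -5.5 in these data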
KCNQ2 pot: KCNQ2 (rat) channel potentiation | O88943 | CHO-K1 KCNQ2, FluxOR thallium flux fluorescence; active compounds read high | B-score at 10 µM | 0.54% of 310,000 active | AID 2239;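 active = fluorescence ratio B-score at least 3 SD of library B-scores, with initial fluorescence B-score within 3 of them, cut at about 5.3 in these data; same plate scores as AID 2156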;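 note: B-score of peak minus minimum over baseline fluorescence ratio after K+ and Tl+ stimulus; positive B-score means potentiation of KCNQ2 with more thallium influx and brighter signal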
Kir21 conf inh: confirmation of mouse Kir2.1 potassium channel inhibitors. Tl flux remaining, % of negative control (active compounds read low), % at 10 µM. shares compounds with KCNQ2 pot. Kir2.1-expressing cells, FluxOR thallium flux fluorescence; active compounds read low. 41% of 2,300 active;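 active = Primary-screen hit whose thallium flux fell at least 3 control SD below untreated wells in both duplicates, with normal baseline fluorescence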;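 note: 0% = blank wells without stimulus and 100% = stimulated no-compound controls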
HEK293 ctr: parental HEK293 activity in Kir2.1 inhibitor counter-screen; shares compounds with KCNQ2 pot; parental HEK293 cells, FluxOR thallium flux fluorescence; 0% = unstimulated blank wells; FluxOR signal as % of negative control (100 = no effect), % at 10 µM; 19% of 2,300 active;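 active = dye signal at least 3 control SD above or below untreated wells in both duplicates, raw fluorescence within 3, either direction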;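 note: percent is based on the flux ratio of peak minus minimum fluorescence over baseline F0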
CHO-K1 Tl ctr: parental CHO-K1 activity in KCNQ2 potentiator counter-screen | shares compounds with KCNQ2 pot | parental CHO-K1 cells, FluxOR thallium flux fluorescence; zero = vehicle mean+3SD, 100% = vehicle-minus-blank window | activity increase over 3SD of controls, % at 10 µM | 43% of 1,200 active;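 active = signal rise of at least 3 SD above the untreated control mean, in both duplicate wells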;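 note: counter screen of KCNQ2 potentiator hits so any rise reflects channel-independent effects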
KCNQ1 sel pot: human KCNQ1 counter-target activity of KCNQ2 potentiators; CHO KCNQ1 stable, FluxOR thallium flux fluorescence; beyond 3SD, as % of vehicle-control signal; activation over 3SD threshold, % at 10 µM; shares compounds with KCNQ2 pot; 28% of 1,200 active; AID 2283;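 active = fluorescence ratio rise of at least 3 SD of vehicle wells above their mean, in both replicate wells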;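 note: 0% = vehicle mean plus 3 SD and 100% = vehicle minus unstimulated blank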
KCNQ2 pot conf: confirmation of rat KCNQ2 potassium channel potentiators; shares compounds with KCNQ2 pot; CHO-KCNQ2 cells, FluxOR thallium flux fluorescence; potentiation, less the hit threshold, % at 10 µM; 68% of 1,200 active; AID 2287;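 active = fluorescence ratio rising 3 SD or more over the vehicle control mean in both replicates, plus primary screen hit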;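 note: peak minus minimum thallium fluorescence divided by baseline after K/Tl stimulus; 0% = vehicle mean plus 3 SD and 100% = vehicle minus unstimulated blank difference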
Kir2-1 sel: selectivity of KCNQ2 potentiators: effect on mouse Kir2.1; 2% of 1,200 active; shares compounds with KCNQ2 pot; activity over 3SD threshold, % at 10 µM; HEK293 Kir2.1, FluxOR thallium flux fluorescence; AID 2345;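 active = fluorescence ratio rise of at least 3 SD above the vehicle-control mean, seen in both replicates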;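 note: 0% = vehicle mean plus 3 SD and 100% = vehicle minus no-stimulus blank window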
KCNQ2 W236L pot: rat KCNQ2 W236L mutant potentiation by KCNQ2 potentiators; 10% of 940 active; CHO KCNQ2-W236L, automated patch clamp current; current increase over 3SD of negative controls (%), active compounds read high, % at 25 µM; shares compounds with KCNQ2 pot;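 active = current increase at least 3 SD of the untreated controls above them in both duplicate recordings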
Target sequence (O88943 whole entry W236L, looked up): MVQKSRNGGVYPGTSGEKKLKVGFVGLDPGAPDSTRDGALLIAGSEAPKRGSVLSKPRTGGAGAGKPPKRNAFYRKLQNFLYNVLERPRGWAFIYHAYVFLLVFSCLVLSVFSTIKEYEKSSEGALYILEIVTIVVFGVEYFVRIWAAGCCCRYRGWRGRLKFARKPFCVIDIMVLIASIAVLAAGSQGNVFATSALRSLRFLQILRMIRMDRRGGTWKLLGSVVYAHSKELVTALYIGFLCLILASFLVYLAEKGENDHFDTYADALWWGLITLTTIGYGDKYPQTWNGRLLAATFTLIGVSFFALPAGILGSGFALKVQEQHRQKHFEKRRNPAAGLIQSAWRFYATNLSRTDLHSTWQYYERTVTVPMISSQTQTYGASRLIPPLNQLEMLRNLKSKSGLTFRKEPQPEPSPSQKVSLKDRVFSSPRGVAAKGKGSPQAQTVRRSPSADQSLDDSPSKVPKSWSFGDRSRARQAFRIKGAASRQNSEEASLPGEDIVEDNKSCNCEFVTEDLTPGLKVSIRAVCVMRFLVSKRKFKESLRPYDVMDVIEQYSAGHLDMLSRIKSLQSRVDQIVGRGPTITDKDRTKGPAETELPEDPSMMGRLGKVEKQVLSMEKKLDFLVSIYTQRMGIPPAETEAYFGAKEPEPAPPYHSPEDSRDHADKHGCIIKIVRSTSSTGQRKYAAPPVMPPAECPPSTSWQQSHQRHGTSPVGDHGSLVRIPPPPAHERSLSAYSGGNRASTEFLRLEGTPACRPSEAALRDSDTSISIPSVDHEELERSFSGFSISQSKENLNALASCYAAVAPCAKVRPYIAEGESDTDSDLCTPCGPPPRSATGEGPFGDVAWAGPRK
* = called active by the depositor; i = inactive; nt = not tested or not shown.

SMILES	KCNQ2 block	KCNQ2 pot	Kir21 conf inh	HEK293 ctr	others
CC(NCCC(c1ccccc1)c1ccccc1)c1ccccc1 (configuration not stated)	i	0.97	44%*	i
CCN(CC)c1nc2c(c(=O)n(C)c(=O)n2C)n1CCCc1ccccc1	i	nt	nt	nt
CCOC(=O)c1c(NS(C)(=O)=O)sc2c1CCC(C)C2 (configuration not stated)	i	2.2	i	178%*
CCCCc1ccc(NC(=O)C2CCCC2)cc1	i	7*	i	i	CHO-K1 Tl ctr=109*;KCNQ1 sel pot=-9;KCNQ2 pot conf=-2;Kir2-1 sel=-38;KCNQ2 W236L pot=i
CN(CC(=O)N1CCN(c2ccccc2)CC1)C1CCCc2ccccc21 (configuration not stated)	i	nt	nt	nt
FC(F)(F)c1cnc(Oc2ccccc2-c2nnco2)c(Cl)c1	i	7.4*	i	i	CHO-K1 Tl ctr=-6;KCNQ1 sel pot=-1;KCNQ2 pot conf=53*;Kir2-1 sel=-33;KCNQ2 W236L pot=i
NC(=O)CSc1nnc(CSc2ncccn2)n1-c1ccccc1	i	nt	nt	nt
COc1cc(NS(=O)(=O)c2ccc(-c3ccc(=O)[nH]n3)o2)cc(OC)c1OC	i	1	nt	nt
O=C(CN1C(=O)COc2ccc(S(=O)(=O)N3CCCC3)cc21)NC1CC1	i	nt	nt	nt
CN(C)CC/C=C1/c2ccc(F)cc2Sc2ccc(Cl)cc21	-5.8*	-5.8	i	i
COc1cccc(CNC(=O)CSc2nnc3c(n2)[nH]c2ccc(C)cc23)c1	i	nt	nt	nt
COc1ccc(CN(C)CC2CCCN(CCc3ccc(F)cc3)C2)c(OC)c1OC (configuration not stated)	i	nt	nt	nt
CCC1(c2ccc(Cl)cc2)NC(=S)N(c2ccc(C)c(C)c2)N1 (configuration not stated)	i	29*	i	537%*	CHO-K1 Tl ctr=21*;KCNQ1 sel pot=-10;KCNQ2 pot conf=68*;Kir2-1 sel=-3
CCOc1c(C)cnc2c1c(=O)n(Cc1ccccc1Cl)c(=O)n2C	i	nt	nt	nt
O=C(Nc1ccc2c(c1)OCO2)c1noc2c1CCCC2	i	nt	nt	nt
c1ccc2c(NCCc3c[nH]c4ccccc34)c3ccccc3nc2c1	i	nt	38%*	i
CC1CCc2c(sc3ncnc(SCC(=O)c4ccccc4)c23)C1 (configuration not stated)	i	1.8	nt	nt
CC(C)(C)[C@@H]1C=C(C(=O)Nc2ccccc2)O[C@H](OCc2ccc(CO)cc2)C1	i	nt	nt	nt
CC(=O)C1=C(S(=O)(=O)c2ccc(C)cc2)CS(=O)(=O)C1	i	17*	i	72%*	CHO-K1 Tl ctr=-8;KCNQ1 sel pot=-4;KCNQ2 pot conf=77*;Kir2-1 sel=-41;KCNQ2 W236L pot=76%*
N#Cc1ccc(-c2nc3ccccc3c(=O)n2O)cc1	i	0.63	nt	nt
O=C(CCn1c(=O)c2cccn2c2cccnc21)NCc1cccc(Cl)c1	i	nt	nt	nt
Cc1cc(=O)c2cc(Br)ccc2[nH]1	i	nt	nt	nt
O=C(Oc1ccc(=O)n(-c2ccccc2)n1)c1ccccc1	i	nt	61%*	i
C(#CCN1CCCC1)CC(c1ccccc1)c1ccccc1	i	nt	40%*	i
Cc1cc(C(C)(C)C)oc1C(=O)N(CC(=O)NC1CCCC1)Cc1ccccc1	i	nt	nt	nt
CC(C)Cc1csc(NC(=O)c2ccccc2Cl)c1C(=O)O	i	nt	nt	nt
COc1ccc(-c2nn(-c3ccccc3)cc2CN(C)CCn2ccnc2C)c(F)c1	i	nt	nt	nt
